Laboratory results taken from paper PMC7862700, “An all-to-all approach to the identification of sequence-specific readers for epigenetic DNA modifications on cytosine”.

Assays:
Test in all cases: DAPPL (digital affinity profiling via proximity ligation, sequencing); 10 mM Tris-HCl pH 7.5, 50 mM NaCl, 1 mM DTT, 4% glycerol, room temperature, 30 min; GST-TFs on glutathione beads, 16-mer random dsDNA library, 0.1% formaldehyde crosslink after washing; high values mean tight binding
Conditions in all cases: protein: recombinant; tags: N-terminal GST; dsDNA, one strand shown
FLI1 = molecular target: T1, FLI1 (Homo sapiens, UniProt Q01543 1-452)
T1 sequence: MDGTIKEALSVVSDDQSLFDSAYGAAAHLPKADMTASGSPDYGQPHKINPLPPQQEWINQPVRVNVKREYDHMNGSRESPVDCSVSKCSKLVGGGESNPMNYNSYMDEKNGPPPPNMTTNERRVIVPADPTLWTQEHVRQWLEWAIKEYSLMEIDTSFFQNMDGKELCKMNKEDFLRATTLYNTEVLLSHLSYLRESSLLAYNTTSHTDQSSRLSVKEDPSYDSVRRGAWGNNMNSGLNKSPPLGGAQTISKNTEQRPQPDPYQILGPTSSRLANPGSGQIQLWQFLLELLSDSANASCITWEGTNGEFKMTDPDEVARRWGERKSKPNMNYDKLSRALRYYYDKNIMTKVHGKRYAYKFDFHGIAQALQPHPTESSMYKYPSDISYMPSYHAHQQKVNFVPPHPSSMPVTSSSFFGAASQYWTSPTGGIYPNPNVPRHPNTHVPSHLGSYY
Method in brief: (§1)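 Human transcription factors carrying a GST fusion were produced in yeast, bound to glutathione beads, tagged with DNA barcodes and pooled together with a tag-only sample. Each pool was held with 200 nmole of a random double-stranded 16-mer DNA library in Tris/NaCl/DTT/glycerol buffer for 30 min at room temperature, then washed, crosslinked in 0.1% formaldehyde, proximity-ligated with BsaI/T4 ligase (1 h, 37 °C), PCR-amplified and sequenced on an Illumina NextSeq500. Binding signal is the read frequency of each hexamer for a given factor divided by its frequency in the tag-only sample.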

ELK1 = molecular target: T2, ELK1 (Homo sapiens, UniProt P19419 1-428)
T2 sequence: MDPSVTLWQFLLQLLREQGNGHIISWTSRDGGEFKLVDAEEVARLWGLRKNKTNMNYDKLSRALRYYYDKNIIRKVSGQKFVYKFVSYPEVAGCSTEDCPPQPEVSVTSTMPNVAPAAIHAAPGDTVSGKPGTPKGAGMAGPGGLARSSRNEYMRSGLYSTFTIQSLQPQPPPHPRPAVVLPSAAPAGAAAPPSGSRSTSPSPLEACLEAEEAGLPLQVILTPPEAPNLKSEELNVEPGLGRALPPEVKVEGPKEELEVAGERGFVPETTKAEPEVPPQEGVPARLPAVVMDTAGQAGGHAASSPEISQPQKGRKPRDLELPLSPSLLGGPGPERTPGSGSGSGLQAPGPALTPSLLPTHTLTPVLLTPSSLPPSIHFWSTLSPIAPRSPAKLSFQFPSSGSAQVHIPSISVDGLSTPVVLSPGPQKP
Method in brief: as §1

GABPA = molecular target: T3, GABPA (Homo sapiens, UniProt Q06546 1-454)
T3 sequence: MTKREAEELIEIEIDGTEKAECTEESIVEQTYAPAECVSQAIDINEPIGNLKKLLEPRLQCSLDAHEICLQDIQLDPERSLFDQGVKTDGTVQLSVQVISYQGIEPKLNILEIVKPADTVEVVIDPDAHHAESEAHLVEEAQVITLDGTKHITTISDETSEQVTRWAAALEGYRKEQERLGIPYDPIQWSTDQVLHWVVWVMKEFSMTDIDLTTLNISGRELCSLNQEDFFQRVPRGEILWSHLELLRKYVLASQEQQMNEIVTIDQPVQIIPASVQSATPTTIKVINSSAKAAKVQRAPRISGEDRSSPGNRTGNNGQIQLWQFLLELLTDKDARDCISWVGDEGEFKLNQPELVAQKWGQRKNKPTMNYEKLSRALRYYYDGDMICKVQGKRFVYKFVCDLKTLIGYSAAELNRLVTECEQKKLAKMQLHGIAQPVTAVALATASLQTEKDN
Method in brief: as §1

ERG = molecular target: T4, ERG (Homo sapiens, UniProt P11308 1-479)
T4 sequence: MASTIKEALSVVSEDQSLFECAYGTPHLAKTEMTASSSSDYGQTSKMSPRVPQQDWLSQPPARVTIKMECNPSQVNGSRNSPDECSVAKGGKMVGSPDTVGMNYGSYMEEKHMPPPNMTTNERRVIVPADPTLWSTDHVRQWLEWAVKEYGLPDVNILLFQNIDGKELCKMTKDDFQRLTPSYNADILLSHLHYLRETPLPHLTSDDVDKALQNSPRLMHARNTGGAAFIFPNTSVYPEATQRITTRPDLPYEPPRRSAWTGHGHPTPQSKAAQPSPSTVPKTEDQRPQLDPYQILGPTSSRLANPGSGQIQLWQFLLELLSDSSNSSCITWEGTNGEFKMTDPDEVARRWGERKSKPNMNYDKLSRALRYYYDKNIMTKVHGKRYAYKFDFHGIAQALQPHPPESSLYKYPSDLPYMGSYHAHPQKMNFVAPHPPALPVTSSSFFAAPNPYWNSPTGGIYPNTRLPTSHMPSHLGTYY
Method in brief: as §1

ELF1 = ELF1 (Homo sapiens, UniProt P32519 1-619)
ELF1, sequence (P32519 whole entry): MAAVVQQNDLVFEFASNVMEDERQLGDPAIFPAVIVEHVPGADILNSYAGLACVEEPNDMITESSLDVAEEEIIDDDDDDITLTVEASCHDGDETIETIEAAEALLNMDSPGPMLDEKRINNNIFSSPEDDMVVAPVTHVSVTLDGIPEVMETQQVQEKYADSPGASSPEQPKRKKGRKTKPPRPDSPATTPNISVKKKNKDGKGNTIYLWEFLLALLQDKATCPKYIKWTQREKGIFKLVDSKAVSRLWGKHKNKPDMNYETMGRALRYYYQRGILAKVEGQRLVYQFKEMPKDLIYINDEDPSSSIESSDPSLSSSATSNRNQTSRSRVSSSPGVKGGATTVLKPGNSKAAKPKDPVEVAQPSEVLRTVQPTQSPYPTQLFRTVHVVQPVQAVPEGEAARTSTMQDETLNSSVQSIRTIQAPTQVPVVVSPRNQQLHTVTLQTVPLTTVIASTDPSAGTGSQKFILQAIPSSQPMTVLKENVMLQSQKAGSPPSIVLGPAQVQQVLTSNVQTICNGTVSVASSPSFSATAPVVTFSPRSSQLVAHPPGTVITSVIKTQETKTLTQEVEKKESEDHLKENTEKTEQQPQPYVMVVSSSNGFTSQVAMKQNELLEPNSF
Method in brief: as §1

EHF = molecular target: T5, EHF (Homo sapiens, UniProt Q9NZC4 1-300)
T5 sequence: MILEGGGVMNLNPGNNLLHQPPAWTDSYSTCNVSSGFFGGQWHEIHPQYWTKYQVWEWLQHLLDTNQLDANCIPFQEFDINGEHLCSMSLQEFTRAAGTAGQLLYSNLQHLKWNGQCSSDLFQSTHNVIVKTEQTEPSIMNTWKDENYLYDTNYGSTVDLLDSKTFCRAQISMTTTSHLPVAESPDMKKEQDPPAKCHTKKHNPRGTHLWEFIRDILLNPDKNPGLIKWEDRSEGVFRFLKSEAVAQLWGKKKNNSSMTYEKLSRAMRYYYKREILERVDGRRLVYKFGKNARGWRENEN
Method in brief: as §1

SPI1 = SPI1 (Homo sapiens, UniProt P17947 1-270)
Method in brief: as §1

SPIB = SPIB (Homo sapiens, UniProt Q01892 1-262)
SPIB, sequence (Q01892 whole entry): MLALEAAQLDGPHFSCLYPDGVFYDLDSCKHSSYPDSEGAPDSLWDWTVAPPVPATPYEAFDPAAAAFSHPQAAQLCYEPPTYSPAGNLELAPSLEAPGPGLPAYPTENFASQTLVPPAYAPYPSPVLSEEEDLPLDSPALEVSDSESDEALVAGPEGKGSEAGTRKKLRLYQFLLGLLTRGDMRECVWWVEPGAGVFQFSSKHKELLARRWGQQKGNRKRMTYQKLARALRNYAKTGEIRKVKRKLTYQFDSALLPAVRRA
Method in brief: as §1

ELK3 = molecular target: T6, ELK3 (Homo sapiens, UniProt P41970 1-407)
T6 sequence: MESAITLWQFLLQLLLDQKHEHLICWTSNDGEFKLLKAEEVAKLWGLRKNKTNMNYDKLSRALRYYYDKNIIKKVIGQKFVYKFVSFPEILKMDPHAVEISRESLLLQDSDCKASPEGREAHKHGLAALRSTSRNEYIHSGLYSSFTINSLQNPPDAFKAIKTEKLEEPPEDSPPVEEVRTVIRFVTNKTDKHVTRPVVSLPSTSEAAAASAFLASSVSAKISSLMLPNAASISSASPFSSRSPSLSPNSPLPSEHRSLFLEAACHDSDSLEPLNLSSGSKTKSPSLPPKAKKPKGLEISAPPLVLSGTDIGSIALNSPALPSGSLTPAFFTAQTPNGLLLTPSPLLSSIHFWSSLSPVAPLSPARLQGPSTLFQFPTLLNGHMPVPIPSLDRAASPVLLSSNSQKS
Method in brief: as §1

Sequence	binding signal (FLI1)	binding signal (ELK1)	binding signal (GABPA)	binding signal (ERG)	binding signal (ELF1)	binding signal (EHF)	binding signal (SPI1)	binding signal (SPIB)	binding signal (ELK3)
GATGCG	1.07 fold enrichment (6-mer frequency, TF over GST control)	1.14 fold enrichment (6-mer frequency, TF over GST control)	1.16 fold enrichment (6-mer frequency, TF over GST control)	1.16 fold enrichment (6-mer frequency, TF over GST control)	1.11 fold enrichment (6-mer frequency, TF over GST control)	1.16 fold enrichment (6-mer frequency, TF over GST control)	1.14 fold enrichment (6-mer frequency, TF over GST control)	1.19 fold enrichment (6-mer frequency, TF over GST control)	1.1 fold enrichment (6-mer frequency, TF over GST control)
CTCCAG	1.08 fold enrichment (6-mer frequency, TF over GST control)	1.12 fold enrichment (6-mer frequency, TF over GST control)	1.26 fold enrichment (6-mer frequency, TF over GST control)	1.16 fold enrichment (6-mer frequency, TF over GST control)	1.19 fold enrichment (6-mer frequency, TF over GST control)	1.17 fold enrichment (6-mer frequency, TF over GST control)	1.21 fold enrichment (6-mer frequency, TF over GST control)	1.23 fold enrichment (6-mer frequency, TF over GST control)	1.29 fold enrichment (6-mer frequency, TF over GST control)
CTAAGC	1.09 fold enrichment (6-mer frequency, TF over GST control)	1.06 fold enrichment (6-mer frequency, TF over GST control)	1.08 fold enrichment (6-mer frequency, TF over GST control)	1.11 fold enrichment (6-mer frequency, TF over GST control)	1.15 fold enrichment (6-mer frequency, TF over GST control)	1.14 fold enrichment (6-mer frequency, TF over GST control)	1.03 fold enrichment (6-mer frequency, TF over GST control)	1.16 fold enrichment (6-mer frequency, TF over GST control)	1.03 fold enrichment (6-mer frequency, TF over GST control)
CACCTT	1.36 fold enrichment (6-mer frequency, TF over GST control)	1.28 fold enrichment (6-mer frequency, TF over GST control)	1.22 fold enrichment (6-mer frequency, TF over GST control)	1.26 fold enrichment (6-mer frequency, TF over GST control)	1.24 fold enrichment (6-mer frequency, TF over GST control)	1.34 fold enrichment (6-mer frequency, TF over GST control)	1.25 fold enrichment (6-mer frequency, TF over GST control)	1.18 fold enrichment (6-mer frequency, TF over GST control)	1.26 fold enrichment (6-mer frequency, TF over GST control)
GACCTA	1.18 fold enrichment (6-mer frequency, TF over GST control)	1.07 fold enrichment (6-mer frequency, TF over GST control)	1.17 fold enrichment (6-mer frequency, TF over GST control)	1.11 fold enrichment (6-mer frequency, TF over GST control)	1.21 fold enrichment (6-mer frequency, TF over GST control)	1.15 fold enrichment (6-mer frequency, TF over GST control)	1.02 fold enrichment (6-mer frequency, TF over GST control)	1.08 fold enrichment (6-mer frequency, TF over GST control)	1.21 fold enrichment (6-mer frequency, TF over GST control)
TTGTCC	1.47 fold enrichment (6-mer frequency, TF over GST control)	1.32 fold enrichment (6-mer frequency, TF over GST control)	1.41 fold enrichment (6-mer frequency, TF over GST control)	1.4 fold enrichment (6-mer frequency, TF over GST control)	1.3 fold enrichment (6-mer frequency, TF over GST control)	1.31 fold enrichment (6-mer frequency, TF over GST control)	1.17 fold enrichment (6-mer frequency, TF over GST control)	1.34 fold enrichment (6-mer frequency, TF over GST control)	1.43 fold enrichment (6-mer frequency, TF over GST control)
AATTCT	1.4 fold enrichment (6-mer frequency, TF over GST control)	1.22 fold enrichment (6-mer frequency, TF over GST control)	1.38 fold enrichment (6-mer frequency, TF over GST control)	1.31 fold enrichment (6-mer frequency, TF over GST control)	1.32 fold enrichment (6-mer frequency, TF over GST control)	1.28 fold enrichment (6-mer frequency, TF over GST control)	1.27 fold enrichment (6-mer frequency, TF over GST control)	1.39 fold enrichment (6-mer frequency, TF over GST control)	1.38 fold enrichment (6-mer frequency, TF over GST control)
CATCCG	2.09 fold enrichment (6-mer frequency, TF over GST control)	2.2 fold enrichment (6-mer frequency, TF over GST control)	1.86 fold enrichment (6-mer frequency, TF over GST control)	2.45 fold enrichment (6-mer frequency, TF over GST control)	1.86 fold enrichment (6-mer frequency, TF over GST control)	2.19 fold enrichment (6-mer frequency, TF over GST control)	2.01 fold enrichment (6-mer frequency, TF over GST control)	2.29 fold enrichment (6-mer frequency, TF over GST control)	2.5 fold enrichment (6-mer frequency, TF over GST control)
